Measured values as given in PubChem BioAssay (NCI).
The panel holds about 83,000 compounds, 20% with a hit somewhere; the sample as a whole holds those more often.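 Method: cells in 96-well plates; compound added at one concentration; 48 h incubation; percent growth measured; values under 10 scored active.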 Values without a mark were called inactive. Activity calls are given as the source filed them.

tested on: SN12C renal; assay: NCI-60 one-dose screen, 48 h (100 = growth as untreated, 0 = no growth, -100 = all killed); settings: 10 µM unless noted

Compound	growth
CCOC(=O)CC1C(COC(=O)NC)OC(n2cnc3c(NC(=O)Nc4ccccc4)ncnc32)C1O[Si](C)(C)C(C)(C)C (stereo unspecified)	34.8%
CN1C(=O)N(C)C2Nn3c(s/c(=C\c4ccccc4)c3=O)=NC21 (stereo unspecified)	95.6%
COc1cc(C(=O)c2cc(C)c3[nH]c4ccc(C)cc4c3c2C)cc(OC)c1OC	22.5%
CC(=O)N1CCN(c2ccc(OCC3CO[C@](Cn4ccnc4)(c4ccc(Cl)cc4Cl)O3)cc2)CC1 (stereo partly specified)	84.2%
CN1CCN(Cc2ccc(NC(=O)c3cncc(C#Cc4cnccc4C#N)c3)cc2C(F)(F)F)CC1	60.5%
CCOC(=O)/C(C#N)=C\Nc1ccc2ncnc(Nc3ccc(Cl)cc3Cl)c2c1	89.5%
Cn1cc(C(=O)c2nc(-c3cn(C)c4ccc(F)cc34)no2)c2cc(F)ccc21	91.9%
c1cc(-c2nnc(SSc3ncnc4nc[nH]c34)o2)ccn1	55.8%
CN(C)CC#Cc1ccc2ncc(C#N)c(Nc3ccc(F)c(Cl)c3)c2c1	35.4%
C#Cc1cccc(NC(=O)Nc2ccccc2NC(=O)CCl)c1	-68.6% [8.25 µM] (active)
COc1ccc2c(c1OC)C(=O)O[C@H]2[C@H]1c2c(cc3c(c2OC)OCO3)CCN1C	100%
Cc1ccc2c(-c3cc(-c4ccccc4)nc(N)c3C#N)cc(=O)oc2c1	91.2%
C[C@]12CC[C@@H]3c4cc(OC(F)F)c(OS(N)(=O)=O)cc4CC[C@H]3[C@@H]1CC[C@@H]2O	32.6%
CC(=O)Oc1ccccc1C(=O)N=C1[Se]CCCN1C(=O)c1ccccc1OC(C)=O	-15.2% (active)
N#Cc1c(-c2ccc(Cl)cc2)nc2c(c(-c3ccccc3)nn2-c2ccccc2)c1-c1ccc(O)cc1	-18.4% (active)
CC(=O)c1ccc(Nc2nc(C(C)=O)c(C)s2)cc1	103%
O=C(CCCCCCSc1nc(-c2ccccc2)cc(-c2ccccc2)n1)NO	70.1%
Cc1cc(Cl)ccc1NS(=O)(=O)c1ccc(-c2cnc(C3CC3)o2)cc1	46.7%
Brc1ccc2[nH]cc(-c3nc(-c4c[nH]c5ccncc45)cs3)c2c1	-85.6% (active)
COc1cc(C(=O)/C=C/c2c(Cl)nc3sccn23)cc(OC)c1OC	66.3%
N/C(=N\c1nc2ccccc2s1)NC(=O)Nc1cccc2ccccc12	44%
NC1CCN(c2nc(Nc3cccc(C(F)(F)F)c3)c3c(=O)[nH]ccc3n2)CC1	-75.8% (active)
COc1ccc(/C=N/Nc2cc(=O)[nH]c3ccc(Cl)cc23)cc1	62.3%

tested on: UO-31 renal; assay: as above; settings: 10 µM unless noted

Compound	growth
O=C(Nn1c(NCC(=O)N2c3ccccc3Sc3ccccc32)nnc1-c1ccc(O)cc1)c1ccccc1	91.1%
N#C/C(=C\c1cccc2cnccc12)n1nnc2cccc(F)c21	41.4%
O=C(S)CNC(=O)c1ccccc1	76.5%
CN(C)c1ccc2nc3ccc(=[N+](C)C)c([N+](=O)[O-])c-3sc2c1	51.7%
O=C1c2ccccc2NC(n2sc3ccccc3c2=O)N1c1ccccc1 (stereo unspecified)	78.4%
Cc1nc2ccccc2c(/C=C/c2ccccc2)c1C(=O)/C=C/c1ccc(C(F)(F)F)cc1	-96.9% (active)
CCOC(=O)c1nc(Nc2ccc(C(C)=O)cc2)sc1C	91.8%
Oc1ccc(Cl)cc1Cc1cc(Cl)cc(Cl)c1O	44.8%
COc1nc2ccc(C)cc2cc1-c1nc2c(cnn2-c2ccc(Br)cc2)c(=O)[nH]1	45.7%
CC(=O)OC[C@H]1OC(Sc2sc(C(=O)c3ccc(Cl)cc3)c(N)c2-c2nc3ccccc3s2)[C@H](OC(C)=O)[C@@H](OC(C)=O)[C@@H]1OC(C)=O (stereo partly specified)	79.4%
O=C1NC(=O)C(Cn2cnc3ccccc32)N1 (stereo unspecified)	92.6%
COc1cc(/C=C/C(=O)/C=C/c2cc(OC)c3c(c2OC)OCO3)c(OC)c2c1OCO2	57.3%
COc1c(B(O)O)cc(C)cc1-c1nc2ccc3[nH]ncc3c2c2c1CCCC2	23.5%
CCCCCCN(CCCCCC)c1ccc(/C=C2/SC(=O)NC2=O)c(C)c1	64.1%
COC(=O)c1ccc2[nH]c(O)c(C(=Nc3ccc(N(C)C(=O)CN4CCN(C)CC4)cc3)c3ccccc3)c2c1	16%
CCOC(=O)CC1C(COC(=O)NC)OC(n2cnc3c(NC(=O)Nc4ccccc4)ncnc32)C1O[Si](C)(C)C(C)(C)C (stereo unspecified)	41.9%
CN1C(=O)N(C)C2Nn3c(s/c(=C\c4ccccc4)c3=O)=NC21 (stereo unspecified)	81.8%
COc1cc(C(=O)c2cc(C)c3[nH]c4ccc(C)cc4c3c2C)cc(OC)c1OC	24.9%
CC(=O)N1CCN(c2ccc(OCC3CO[C@](Cn4ccnc4)(c4ccc(Cl)cc4Cl)O3)cc2)CC1 (stereo partly specified)	53.7%

Compound	growth
CN1CCN(Cc2ccc(NC(=O)c3cncc(C#Cc4cnccc4C#N)c3)cc2C(F)(F)F)CC1	43.5%
CCOC(=O)/C(C#N)=C\Nc1ccc2ncnc(Nc3ccc(Cl)cc3Cl)c2c1	42%
Cn1cc(C(=O)c2nc(-c3cn(C)c4ccc(F)cc34)no2)c2cc(F)ccc21	63%
c1cc(-c2nnc(SSc3ncnc4nc[nH]c34)o2)ccn1	30%
CN(C)CC#Cc1ccc2ncc(C#N)c(Nc3ccc(F)c(Cl)c3)c2c1	18%
C#Cc1cccc(NC(=O)Nc2ccccc2NC(=O)CCl)c1	-97.7% [8.25 µM] (active)
COc1ccc2c(c1OC)C(=O)O[C@H]2[C@H]1c2c(cc3c(c2OC)OCO3)CCN1C	85.9%
Cc1ccc2c(-c3cc(-c4ccccc4)nc(N)c3C#N)cc(=O)oc2c1	86.3%
C[C@]12CC[C@@H]3c4cc(OC(F)F)c(OS(N)(=O)=O)cc4CC[C@H]3[C@@H]1CC[C@@H]2O	40.1%
CC(=O)Oc1ccccc1C(=O)N=C1[Se]CCCN1C(=O)c1ccccc1OC(C)=O	-55.8% (active)
N#Cc1c(-c2ccc(Cl)cc2)nc2c(c(-c3ccccc3)nn2-c2ccccc2)c1-c1ccc(O)cc1	30.5%
CC(=O)c1ccc(Nc2nc(C(C)=O)c(C)s2)cc1	92.1%
O=C(CCCCCCSc1nc(-c2ccccc2)cc(-c2ccccc2)n1)NO	22.3%
Cc1cc(Cl)ccc1NS(=O)(=O)c1ccc(-c2cnc(C3CC3)o2)cc1	45.8%
Brc1ccc2[nH]cc(-c3nc(-c4c[nH]c5ccncc45)cs3)c2c1	-83.9% (active)
COc1cc(C(=O)/C=C/c2c(Cl)nc3sccn23)cc(OC)c1OC	60.4%
N/C(=N\c1nc2ccccc2s1)NC(=O)Nc1cccc2ccccc12	53.4%
NC1CCN(c2nc(Nc3cccc(C(F)(F)F)c3)c3c(=O)[nH]ccc3n2)CC1	-80.8% (active)
COc1ccc(/C=N/Nc2cc(=O)[nH]c3ccc(Cl)cc23)cc1	94.7%
